Data as given in PubChem BioAssay AID597 (National Center for Advancing Translational Sciences (NCATS), 2007).
Hit rate of the full screen: of about 68,000 compounds, about 60 (0.09%) were called active. Calls follow the shape of the dose curve; as a rule, active = well fitted curve in the direction sought with a large enough effect; inconclusive = small, poorly fitted or top-dose-only effect; inactive = flat fitted curve, though single readings scatter. Not all results are given here. Where a SMILES comes first, the peptide text is derived from it. The star is where a group is joined. Bz = O=C(c1ccccc1)*

Test: qHTS Assay for Epigenetic Modulators; also: % of control where 0% means no effect
Settings: mouse C127i GFP locus derepression, cytometry, 30 h; series mostly up to 46.1 µM
From the text: NIH Molecular Libraries Screening Centers Network [MLSCN] NIH Chemical Genomics Center [NCGC] MLSCN Grant: 1 X01 MH079860-01 Assay Provider: Elisabeth D. Martinez, University of Texas SW Medical Center NCGC Assay Overview: The Locus Derepression assay detects the derepression of a GFP reporter that is stably integrated in a region of the genome of murine c127i mammary cells that is presumably silenced. GFP transcription in this construct is controlled by a CMV promoter, which normally is strong and constitutively active. However, this line was selected for lack of constitutive expression of the GFP protein. GFP production can be induced by incubating the cells with histone deacetylase or DNA methyltransferase inhibitors. Compounds that cause derepression of the locus to express GFP are identified by enumerating GFP positive cells using a laser-scanning microplate cytometer. For further details of this screen and follow-up characterization, see R.L. Johnson, W. Huang, A. Jadhav, C.P. Austin, J. Inglese, E.D. Martinez, A Quantitative High-Throughput Screen Identifies Potential Epigenetic Modulators of Gene Expression, Analytical Biochemistry (2008) 375(2):237-48.
NCGC Assay Protocol Summary: Two hundred and fifty cells in 5 uL per well were dispensed into black, clear-bottom 1536-well plates. Twenty-three nL compound was transferred to the assay plate and cells were incubated 30 hours at 37 C. Medium was removed, cells were washed two times with PBS, and GFP-positive cells were enumerated as fluorescent objects between the sizes of 20 to 120 um width and depth using an Acumen Explorer. Keywords: NIH Roadmap, MLSCN, MLI, MLSMR, qHTS, NCGC, qHTS, HDAC, DNMT, HAT, DNA methyltransferases, histone acetyl transferases, histone deacetylases

GFP derepression (activation), inactive:
Cn1c(=O)c2cn(-c3cccc4ccccc34)cc2n(C)c1=O
CC(C)NC(=O)N1CC[C@@]2(CCCN(C(=O)c3cccc(F)c3)C2)C1 -0.9% [at 9.22 µM]
CC(=O)c1ccc(Oc2cc(C)nc(-n3nc(C)cc3C)n2)cc1
Cc1ccc(-c2nn(-c3ccccc3)cc2CN(Cc2ccccc2)C(=O)CCC(=O)O)o1
COc1ccc(N2CCN(Cc3cc(=O)oc4ccc5ccccc5c34)CC2)cc1
O=C(NCCCNC(=O)NC1CCCCC1)NC1CCCCC1
FC(F)(F)c1cccc(Nc2ncnc3ccccc23)c1
O=C1C2(c3ccccc3)CN(CCCO)CC1(c1ccccc1)CN(CCCO)C2
COC(=O)c1sc(=S)n(-c2ccccc2)c1N
CCCN1C(=O)C(NC(C)=O)c2cc(OC)ccc21 (configuration not stated)
O=C(NCCc1ccco1)c1nn(Cc2ccccc2)c(=O)c2ccccc12
CC(C)(C)C(=O)CCN1C(=O)C2(OCCO2)c2ccccc21
CCC(C(=O)OCCN(CC)CC)c1ccccc1 (configuration not stated)
Cc1cc(C)c2nc3c(c([C@H](O)[C@@H]4CCCCN4)c2c1)CC/C3=C/c1ccc(Cl)cc1 0% [at 9.22 µM]
CC1=CC(C)(C)N(C(=O)CSc2nnc(-c3ccccc3)o2)c2ccc(C)cc21
O=C(O)c1ccc(NS(=O)(=O)c2cccc3nsnc23)cc1
COc1ccccc1C(=O)NCCn1cc(SCC(=O)NCc2ccco2)c2ccccc21
O=C(Cn1[nH]c(=O)c2ccccc2c1=O)Nc1cccc(-c2nnc3n2CCCCC3)c1
COc1ccc(NC(=O)c2c(C)oc3c2CCCC3)cc1
CS(=O)(=O)N1CCC[C@@]2(CCN(c3ccncc3)C2)C1 0% [at 9.22 µM]
O=C(O)c1ccc(NC(=O)c2cccs2)cc1
O=C(Nc1ccc(Cl)cc1)c1ccsn1
COc1ccc(C2C3=C(CC(C)(C)CC3=O)Oc3ncn4nc(-c5cccnc5)nc4c32)cc1OC (configuration not stated)
CN1CCN2c3ccccc3Cc3ccccc3[C@@H]2C1
O=C(CCCn1c(SCC(=O)c2ccc(F)cc2)nc2ccccc2c1=O)NCc1ccco1
COC(=O)[C@H](C)NC(=O)Nc1ccc(OC(F)(F)F)cc1
COC(=O)c1cnn2c(C(F)(F)F)cc(-c3ccco3)nc12
COc1ccc(-c2nnc(SC(=O)N3c4ccccc4Sc4ccccc43)o2)cc1
COc1ccccc1-c1nc(NCc2cccs2)c2ccccc2n1 0% [at 9.22 µM]
O=c1oc2c(CN3CCCCC3)c(O)ccc2c2c1CCCCC2
COc1ccc(C2N=C(N)N=C(N)N2c2ccccc2)cc1OC (configuration not stated)
O=C(O)COc1c(Cl)cc(Cl)c2cccnc12 5.8% [at 9.22 µM]
CCn1c(SCC(=O)Nc2ccc3c(c2)OCCO3)nc2c(c1=O)SC(C)C2 (configuration not stated)
Cn1c(=S)c2[nH]c(SCCCc3ccccc3)nc2n(C)c1=O -3.4% [at 9.22 µM]
COc1cccc(Cn2c(=O)c(-c3ccccc3)nc3cnc(OC)nc32)c1 10.8% [at 9.22 µM]
CCCC(C(=O)OCCN(CC)CC)(c1ccccc1)c1ccccc1
O=C(OCCN1CCOCC1)C1(c2ccccc2)CCCCC1
O=C(c1cc(C(F)(F)F)cc(C(F)(F)F)c1)N1CCC2(CCCN(Cc3ccncc3)C2)CC1 2.2% [at 9.22 µM]
O=C(O)CCC(=O)Nc1ccc(N2CCOCC2)cc1
COCCn1c(=O)c(-c2cc(F)cc(F)c2)nc2cnc(N3CCNCC3)nc21 -0.5% [at 9.22 µM]
CN(C)C(=O)c1ccc(-c2cncnc2Nc2ccccc2)cc1 5.7% [at 9.22 µM]
COc1ccc(NC(=O)CSc2nnc(-c3cccs3)n2Cc2ccco2)cc1OC
CCOC(=O)N1CCN(C(=O)c2n[nH]c(=O)c3ccccc23)CC1
CC(=O)Nc1ccc(S(=O)(=O)N2CCSCC2)cc1
CCOc1ccc(NS(=O)(=O)c2ccc(OCC(=O)NCCCOC)cc2)cc1
COc1ccc(C(=O)N/N=C2/C(=O)c3c(C)cc(C)cc3CC2(C)C)cc1 3.4% [at 9.22 µM]
N#Cc1cc2[nH]c(=O)c(=O)[nH]c2cc1[N+](=O)[O-]
N/C(=N\c1nc2ccccc2o1)NC(=O)C(Cc1ccccc1)N1C(=O)c2ccccc2C1=O (configuration not stated)
CCCNS(=O)(=O)c1ccc(CCC(=O)NCc2cccnc2)cc1
Cc1nc2ccc(S(=O)(=O)NCC(=O)NCCN3CCCCC3C)cc2s1 (configuration not stated)
N#Cc1cccc(-c2nc3cnc(N4CCNCC4)nc3n(C3CC3)c2=O)c1 -5% [at 9.22 µM]
COc1ccc(C2OC(=O)CC2C(=O)NC(C)C)cc1 (configuration not stated)
O=C(NCC12CC3CC(C1)CC(CNC(=O)N1CCCC1)(C3)C2)N1CCCC1
C[C@]1(O)CC[C@H]2[C@H]3CC=C4N5CCN=C5CC[C@@]4(C)[C@H]3CC[C@@]21C -3.4% [at 9.22 µM]
COCCn1c(=O)c(C)nc2cnc(N(C)C)nc21 2.3% [at 9.22 µM]
CN1CCCc2cc(C#N)c(=O)[nH]c21
CCCc1[nH]nc2c1C(c1ccc(OC(=O)c3ccco3)cc1)C(C#N)=C(N)O2 (configuration not stated)
CCCCOc1ccc(-c2nnc(-c3ccco3)o2)cc1
CC(C)NC(=O)N1CC[C@@]2(CCCN(C(=O)c3cccn3C)C2)C1 2.2% [at 9.22 µM]
O=S(=O)(NCc1ccc2c(c1)OCO2)c1cccc2nsnc12
COc1ccc(CNC(=O)c2c(C)cc(=O)oc2C)cc1OC
Cc1cccc(CC(=O)Nc2c3c(nn2-c2cccc(Cl)c2)CS(=O)C3)c1 (configuration not stated)
Cc1nn(C)c(C)c1S(=O)(=O)N1CCc2ccccc21
Cc1nc2cnc(N3CCNCC3)nc2n(CCc2ccccc2)c1=O 8.1% [at 9.22 µM]
Clc1ccc(C(c2ccc(Cl)cc2)n2cc[n+](C[C@@H](OCc3ccc(Cl)cc3Cl)c3ccc(Cl)cc3Cl)c2)cc1
C=CCSC1=C(C#N)C(c2cc(Br)c(O)c(OC)c2)CC(=O)N1 (configuration not stated)
CN(C)CCSS(=O)(=O)O 0.1% [at 9.22 µM]
CC(NC(=O)CSc1nc2c(cc1C#N)CN(C)CC2)c1ccccc1 (configuration not stated)
CCNC(=O)CN(c1ccc(C)cc1)S(=O)(=O)c1ccc(SC)cc1
CC(=O)c1sc2nc(SCC(=O)N3CCCCC3)[nH]c(=O)c2c1C
Cn1cccc1C1(C(F)(F)F)NCCNC1=O (configuration not stated)
CCOC(=O)N1CCN(C(=O)c2nn(-c3ccc(C)cc3)c(=O)c3c2c2ccccc2n3C)CC1
COc1ccccc1CNC(=O)CCCNS(=O)(=O)c1cccc2nsnc12
O=C(c1ccc(O)cc1)c1ccc(C(=O)O)c(C(=O)O)c1
CCOC(=O)CNC(=O)CSc1nnnn1-c1cc(C)ccc1C
COc1ccc(S(=O)(=O)Nc2c(C)n(C)n(-c3ccccc3)c2=O)cc1
COc1ccc(C(C(O)C(=O)c2c[nH]c3ccccc23)N2CCN(c3ccccc3)CC2)cc1 (configuration not stated)
Cn1c(=O)[nH]c(=O)c2c1nc(N(CCO)Cc1ccccc1)n2Cc1ccccc1Cl
Cn1c(=O)cc(SCC(=O)N2CCN(C(=O)c3ccco3)CC2)c2ccccc21
COc1ccc(OC)c(CNC(=O)C2CCCN(c3nc4ccccc4o3)C2)c1 (configuration not stated)
Cn1cc(-c2nc3cnc(N4CCNCC4)nc3n(CCC#N)c2=O)c2ccccc21 7.6% [at 9.22 µM]
CCOCCc1c(O)nc(SCC(=O)NCc2ccco2)[nH]c1=O
N#CC(C(N)=O)=C1CCC2(CC1)OCCCCO2
COC(=O)c1ccc(C2NC(=O)NC(C)=C2C(=O)N(C)C)cc1 (configuration not stated)
CCn1c2c(c3ccc(OC)cc31)CCCC2=O
COc1ccc(S(=O)(=O)NC(CC(=O)NCc2ccccc2OC)c2ccco2)cc1 (configuration not stated)
O=C(NC(Cc1ccccc1)C(=O)N1CCCC1C(=O)O)c1ccccc1 (stereo not drawn) (Bz-Phe-Pro-OH; configuration not given here)
Cc1nc2cnc(Oc3cccc(Cl)c3)nc2n(C2CC2)c1=O -2.7% [at 9.22 µM]
C[C@H]1O[C@@H](CC(=O)O)Cc2c1c(O)c1c(O)cc(-c3cc(=O)c4c(=O)c5c(c(=O)c=4c3=O)C[C@H](CC(=O)O)O[C@@H]5C)c(O)c1c2O 10.3% [at 9.22 µM]
CNc1cc(-c2c(C)noc2C)ncn1 0% [at 9.22 µM]
O=C(c1c(Cl)nc2sccn12)N1CCCc2ccccc21
Cc1ccc2[nH]c(=O)c(-c3nc4c(C)cccn4c3NCc3ccco3)cc2c1
COc1ccc(CNc2ncncc2-c2ccccc2C)c(OC)c1 0% [at 9.22 µM]
CCOC(=O)c1[nH]c2ccccc2c1N=C(C)N(CC)CC
Fc1ccc(Cn2nnnc2C(c2cccs2)N2CCCCCC2)cc1 (configuration not stated)
COc1ccc2[nH]c(=O)c(CN(CC3CCCO3)C(=O)Nc3ccccc3)cc2c1 (configuration not stated)
COc1ccc2[nH]cc(CCNc3ncnc4ccc(-c5ccccc5CN(C)C)cc34)c2c1 -5.2% [at 9.22 µM]
